From PubChem BioAssay (NCATS)
Results filed as inconclusive are left out. A call without a number means that no potency is given here. Calls of active or inactive are those of the source. Calls follow the shape of the dose curve; as a rule, active = well fitted inhibition curve with a large enough effect; inconclusive = small, poorly fitted or top-dose-only effect; inactive = flat fitted curve, though single readings scatter.

test system: Zika virus NS2B-NS3 protease; test: Primary screen GU AMC qHTS for Zika virus inhibitors (AID 1347154); settings: Zika NS2B-NS3 unlinked protease, AMC fluorogenic substrate; series mostly up to 54.1 µM; also: nearly all actives have a fitted effect of over 70% in size
How it was run: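 Unlinked Zika NS2B hydrophilic domain/NS3 protease domain noncovalent complex (25 nM final) in 10 mM Tris-HCl pH 8.0, 0.01% Tween 20, with AMC peptide substrate. Fluorescence (ex 340, em 450 nm) change over 15 min, room temperature; percent inhibition fitted to 4-parameter Hill equation.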
Potency is read from the fitted curve at half-maximal effect.

How did the Potency turn out when `c1ccc(N2CCNCC2)cc1` was run?
Its Potency is “inactive”.

Which Potency does the source give for `CCC1(c2ccccc2)C(=O)N(COC)C(=O)N(COC)C1=O` here?
The Potency was “inactive”.

Which Potency does the source give for `C[C@]12CCC(=O)C=C1CC[C@@H]1[C@@H]2CC[C@]2(C)C(=O)CC[C@@H]12` here?
Its Potency is “inactive”.

How did the Potency turn out when `CCN(CC)C(=O)[C@@H]1C=C2c3cccc4[nH]cc(c34)C[C@H]2N(C)C1` was run?
The Potency was 35.5 µM (active).

`CCOC(=O)CC(SP(=S)(OC)OC)C(=O)OCC` (stereo not drawn) was tested. Which Potency did it give?
Its Potency is “inactive”.

How did the Potency turn out when `CCN(CC)CCc1c[nH]c2ccccc12` was run?
The Potency was “inactive”.

With `COc1cccc(C(=O)CCN[C@@H](C)[C@H](O)c2ccccc2)c1` as the compound, how does the Potency read?
The Potency was “inactive”.

How did the Potency turn out when `C[N+]1(CCF)[C@@H]2CC[C@H]1CC(OC(=O)C(O)(c1ccccc1)c1ccccc1)C2` (stereo partly drawn) was run?
Its Potency is “inactive”.

Which Potency does the source give for `CC(C)NC(C)C` here?
The Potency was “inactive”.

`O=C1c2ccccc2C(=O)c2ccccc21` was tested. Which Potency did it give?
Its Potency is “inactive”.

`C#C[C@]1(O)CC[C@H]2[C@@H]3CCC4=CC(=O)CC[C@]4(C)[C@H]3CC[C@@]21C` was tested. Which Potency did it give?
Its Potency is “inactive”.

Which Potency does the source give for `Nc1nc(N)nc(NC2CC2)n1` here?
The Potency was “inactive”.

`CC(C)c1c(CN(C)C(C)Cc2ccccc2)n(C)n(-c2ccccc2)c1=O` (stereo not drawn) was tested. Which Potency did it give?
Its Potency is “inactive”.

With `C[C@]12CC[C@H]3[C@@H](CC[C@@]45O[C@H]4C(O)=C(C#N)C[C@]35C)[C@H]1CC[C@H]2O` as the compound, how does the Potency read?
The Potency was “inactive”.

Which Potency does the source give for `CC(Cc1ccccc1)N(C)Cc1ccco1` (stereo not drawn) here?
Its Potency is “inactive”.

With `NC1=NC(=O)C(c2ccccc2)O1` (stereo not drawn) as the compound, how does the Potency read?
The Potency was “inactive”.

With `Clc1ccc(C(c2ccc(Cl)cc2)C(Cl)(Cl)Cl)cc1` as the compound, how does the Potency read?
Its Potency is “inactive”.

Which Potency does the source give for `C#CC(O)(C=CCl)CC` (stereo not drawn) here?
The Potency was “inactive”.

With `CCN[C@H](C)Cc1cccc(C(F)(F)F)c1` as the compound, how does the Potency read?
The Potency was “inactive”.

How did the Potency turn out when `COP(=S)(OC)Oc1ccc(S(=O)(=O)N(C)C)cc1` was run?
The Potency was “inactive”.

For `NNc1ccccc1`, which Potency is on record?
The Potency was “inactive”.

How did the Potency turn out when `CC(Cc1ccccc1)NCCn1cnc2c1c(=O)n(C)c(=O)n2C` (stereo not drawn) was run?
The Potency was “inactive”.

`C=CCN1C[C@H](C)N([C@H](c2ccc(C(=O)N(CC)CC)cc2)c2cccc(OC)c2)C[C@H]1C` was tested. Which Potency did it give?
The Potency was “inactive”.

With `CCCOC(=O)c1cncn1C(C)c1ccccc1` (stereo not drawn) as the compound, how does the Potency read?
The Potency was “inactive”.

For `CC(=O)NC1CCSC1=O` (stereo not drawn), which Potency is on record?
Its Potency is “inactive”.

Which Potency does the source give for `C[C@@H](N)[C@@H](O)c1ccccc1` here?
Its Potency is “inactive”.

For `CN(C)CCc1c[nH]c2cccc(OP(=O)(O)O)c12`, which Potency is on record?
Its Potency is “inactive”.

Which Potency does the source give for `COC(=O)C(Cl)C(=O)OC` here?
The Potency was “inactive”.

For `CN1C(=O)NC(=O)C(C)(C2=CCCCC2)C1=O` (stereo not drawn), which Potency is on record?
Its Potency is “inactive”.

With `O=[N+]([O-])O[C@H]1CO[C@H]2[C@@H]1OC[C@H]2O[N+](=O)[O-]` as the compound, how does the Potency read?
Its Potency is “inactive”.

For `O=C1CN=C(c2ccccc2)c2cc([N+](=O)[O-])ccc2N1`, which Potency is on record?
The Potency was “inactive”.

With `C[C@]12CC[C@H]3[C@@H](CCC4=CC(=O)CC[C@@H]43)[C@@H]1CC[C@@H]2OC(=O)CCC1CCCCC1` as the compound, how does the Potency read?
Its Potency is “inactive”.

Which Potency does the source give for `NC(=O)c1cc([N+](=O)[O-])cc([N+](=O)[O-])c1` here?
The Potency was “inactive”.

Which Potency does the source give for `COC1CC(=C(c2cccs2)c2cccs2)C[N+](C)(C)C1` (stereo not drawn) here?
The Potency was “inactive”.

With `CCN[C@@H](C)Cc1ccccc1` as the compound, how does the Potency read?
The Potency was “inactive”.

How did the Potency turn out when `CN1CC[C@]23c4c5ccc(O)c4O[C@H]2[C@@H](O)C=C[C@H]3[C@H]1C5` was run?
The Potency was “inactive”.

For `Clc1cccc(SC2CCNCC2)n1`, which Potency is on record?
The Potency was “inactive”.

Which Potency does the source give for `CCCCC/C=C\C/C=C\C/C=C\C/C=C\CCCC(=O)NCC(=O)O` here?
The Potency was 25.6 µM (active).
